Consider 24 molecules from PubChem BioAssay (NCATS).

Assay [1] can be described thus: Viability qHTS for spleen associated tyrosine kinase inhibitor (SYKi) naive MV4-11 cells (AID 1963823). Also: nearly all actives have a fitted effect of over 40% in size. The gist of the method:
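SYKi-naive MV4-11 AML cells, 500 per well, were exposed to library compounds for 72 hr at 37 C, 5% CO2. Viability was then read by CellTiter-Glo luminescence after 10 min at room temperature.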
(In general: Quantitative high-throughput screening tests each substance at several concentrations.)

A short description of assay [2]: Viability qHTS for spleen associated tyrosine kinase inhibitor (SYKi) drug resistant MV4-11 cells (AID 1963824). Also: nearly all actives have a fitted effect of over 35% in size. The method in brief:
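SYK inhibitor-resistant MV4-11 AML cells, 500 per well, added to predispensed compounds and incubated 72 hr at 37 C, 5% CO2. Viability measured by CellTiter-Glo luminescence after 10 min at room temperature.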

A short description of assay [3]: Cellular viability qHTS for adrenocortical cancer (ACC) cell line SW-13 (AID 1963989). Also: nearly all actives have a fitted effect of over 65% in size.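 As to activity (max response): cells grown in serum-free medium with ITS supplement; % is scaled to controls: 0 for no effect and ±100 for the full control effect.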 The settings on record: SW-13 ACC cells viability, CellTiter-Glo, 48 h; activity (max response): stronger effect = lower value. The gist of the method:
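SW-13 cells in ITS-supplemented serum-free DMEM were plated overnight, then exposed for 48 h at 37C to compound titrations (up to 46 uM final). Viability was read by CellTiter-Glo luminescence; four-parameter logistic fits gave IC50 and efficacy.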

A short description of assay [4]: Cellular viability qHTS for adrenocortical cancer (ACC) cell line NCI-H295R (AID 1963990). Also: nearly all actives have a fitted effect of over 60% in size.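 As to activity change, negative = viability loss: 0% = DMSO only wells and -100% = full killing with cytotoxic reference compound.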 The method in brief: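 Luminescent ATP read-out (CellTiter-Glo, 20 min RT) after 48 h drug exposure of NCI-H295R cells; a titration up to 46 uM final. Data normalized to doxorubicin (100% inhibition) and DMSO (0%); 4-parameter fit gives IC50, max response.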

Where “and” joins values, the source holds several entries; their conditions need not be identical. Equal entries are not always repeated. Inconclusive results are not listed. Unmarked numbers belong to inactive results. Calls of active or inactive are those of the source. Calls follow the shape of the dose curve; as a rule, active = well fitted curve in the direction sought with a large enough effect; inconclusive = small, poorly fitted or top-dose-only effect, or another doubt; inactive = no such curve, though single readings can be large; an effect the other way counts as inactive or inconclusive.
Potency is read from the fitted curve at half-maximal effect.

As to `Cc1cnc(NC(=O)c2cc(Oc3cnc(C(=O)N(C)C)nc3)c3cc(C)oc3c2)cn1`, the Potency entry in assay [1], in assay [2] and in assay [4] was “inactive” throughout. For the same molecule, the activity (max response) in assay [3] is -13.9%.
`Nc1ccc(S(=O)(=O)c2ccc(N)cc2)cc1`: the Potency entry in assay [1], in assay [2] and in assay [4] was “inactive” throughout. Moreover, the activity (max response) in assay [3] is 8.46%.
Turning to `O=C(O)C(S)C(S)C(=O)O` (stereo unspecified), the Potency result in assay [1], in assay [2] and in assay [4] was “inactive” throughout.
As to `CCN[C@@H]1C[C@H](N)[C@@H](OC2OC(CN)=CCC2N)[C@H](O)[C@H]1O[C@H]1OC[C@](C)(O)[C@H](NC)[C@H]1O` (stereo partly specified), in assay [1], the viability (% of control) is 111% [at 0.588 µM]. Further, the viability, % of control in assay [2] is 115% [at 0.588 µM]. The activity (max response) in assay [3] was -2.24%. Also, the activity change, negative = viability loss in assay [4] is -3.31% [at 0.587 µM].
For `Fc1cccc(-n2cnc3c(NCc4nc5c(F)c(F)ccc5[nH]4)nc(N4CCOCC4)nc32)c1`, the Potency in assay [1] was 0.059 µM (active); in assay [2] it was 0.186 µM (active); in assay [3], 0.112 µM (active); in assay [4] it was 0.447 µM (active).
As to `Cc1onc(-c2c(Cl)cccc2Cl)c1C(=O)Cl`, the Potency entry in assay [1], in assay [2] and in assay [4] was “inactive” in each case. The activity (max response) in assay [3] was 17.1%.
Take `N#Cc1cc2cc(CN3CCC(Nc4ncnc5sc(CC(F)(F)F)cc45)CC3)c(O)cc2n1Cc1cn[nH]c1`: the Potency in assay [1] was 0.742 µM (active); in assay [2], 1.32 µM (active); in assay [3], 14.1 µM (active); in assay [4], 8.91 µM (active).
As to `C=C1[C@H](OC(=O)/C=C(\C)CC)C[C@@H](C(C)C)[C@@H]2[C@H]([C@@H](C)OC(C)=O)C(=O)C[C@@H]12`, the Potency in assay [1] is 14.8 µM (active); in assay [2] it was 13.2 µM (active). The activity (max response) in assay [3] is 6.72%. The Potency entry in assay [4] is “inactive”.
In the case of `CC(C)(Cc1ccc2ccccc2c1)NC[C@@H](O)COc1cccc(Cl)c1C#N`, the Potency was 6.61 µM (active) in assay [1], 6.61 µM (active) in assay [2], 6.31 µM (active) in assay [3] and 6.31 µM (active) in assay [4].
For `CC(C)Oc1ccc(C(=O)N[C@H](CNC(=O)CN(C)C)Cc2ccc(-c3cn4cccc([C@H](C)O)c4n3)cc2)cc1Cl`, the Potency in assay [1] is 0.0263 µM (active); in assay [2], 0.0295 µM (active); in assay [4], 0.316 µM (active).
`O=C(OCC1(COC(=O)c2cccnc2)CCCC(COC(=O)c2cccnc2)(COC(=O)c2cccnc2)C1O)c1cccnc1`: the Potency entry in assay [1], in assay [2] and in assay [4] was “inactive” throughout. For the same molecule, the activity (max response) in assay [3] was 7.27%.
On to `Cc1nnc(C[C@@H]2C=C(c3ccc(Cl)cc3)c3ccccc3-n3c(C)nnc32)o1`, for which the Potency in assay [1] is 0.235 µM (active); in assay [2], 0.296 µM (active); in assay [4], 6.31 µM (active).
For `C=CC(=O)N1CC/C(=C\c2ccc(F)c([N+](=O)[O-])c2)C(=O)/C(=C/c2ccc(F)c([N+](=O)[O-])c2)C1`, the Potency was 0.0332 µM (active) in assay [1], 0.0332 µM (active) in assay [2], 0.794 µM (active) in assay [3] and 0.316 µM (active) in assay [4].
For the molecule `C[C@H]1[C@H](C)CC[C@]2(C(=O)O)CC[C@]3(C)C(=CC[C@@H]4[C@@]5(C)CC[C@H](O)C(C)(C)[C@@H]5CC[C@]43C)[C@H]12`, the Potency in assay [1] was 23.5 µM (active); in assay [2], 20.9 µM (active). The activity (max response) in assay [3] was -4.55%. Also, in assay [4], the Potency entry was “inactive”.
`O=C(/C=C/c1ccc(/C=C/C(=O)Nc2ccc(C3=NCCN3)cc2)cc1)Nc1ccc(C2=NCCN2)cc1`: the viability (% of control) in assay [1] was 73.8% [at 4.97 µM]. Besides, in assay [2], the viability, % of control was 91.6% [at 4.97 µM]. Moreover, the activity (max response) in assay [3] was -13%. In addition, the activity change, negative = viability loss in assay [4] was -22% [at 3.81 µM].
On to `O=C(O)/C(S)=C/c1ccc(I)cc1`, for which the Potency result in assay [1], in assay [2] and in assay [4] was “inactive” throughout. In addition, the activity (max response) in assay [3] is 9.8%.
Turning to `CCCN1CCCC[C@H]1C(=O)Nc1c(C)cccc1C`, the Potency result in assay [1], in assay [2] and in assay [4] was “inactive” throughout. Moreover, the activity (max response) in assay [3] is 4.43%.
Turning to `Cc1c(NC(C)C)c(=O)n(-c2ccccc2)n1C`, the Potency result in assay [1], in assay [2] and in assay [4] was “inactive” throughout. In addition, in assay [3], the activity (max response) is 8.03%.
In the case of `Cc1cc(I)ccc1Nc1c(C(=O)NOCC2CC2)cc(F)c(F)c1F`, the Potency in assay [1] is 2.31 µM (active); in assay [2] it was 2.59 µM (active); in assay [3] it was 3.16 µM (active); in assay [4], 3.98 µM (active).
Consider `C[C@@H]1CC(=O)Nc2cccc(-c3cnn(C(C)(C)C)c3)c2N1`, for which the results for the Potency in assay [1] and in assay [2] were 14.8 µM (active) and 11.8 µM (active), respectively. Further, the Potency entry in assay [4] was “inactive”.
On the same counts, the results for `N#CN1CCC[C@@H](n2nc(-c3ccc(Oc4ccc(F)cc4F)cc3)c(C(N)=O)c2N)C1` are 13 µM (active), 18.6 µM (active) and “inactive”.
For `Cc1ccccc1OCC(O)CO` (stereo unspecified), the Potency result in assay [1], in assay [2] and in assay [4] was “inactive” each time. Besides, the activity (max response) in assay [3] was -4.04%.
As for `CCOC(=O)C1=C(C)NC(C)=C(C(=O)OCC)C1c1ccccc1/C=C/C(=O)OC(C)(C)C`, the Potency in assay [1] was 9.44 µM (active); in assay [2], 4.73 µM (active); in assay [3], 16.4 µM (active); in assay [4] it was 6.51 µM (active).
Take `O=C(Nc1ccc2[nH]nc(-c3ccncc3)c2c1)[C@@H]1CCN(CC(=O)N2CCN(c3ccc(-c4ncccn4)cc3)CC2)C1`: the Potency in assay [1] is 25.9 nM (active) and 525 nM (active); in assay [2], 23.1 nM (active) and 468 nM (active); in assay [3], 4.47 µM (active). For the same molecule, the Potency entry in assay [4] is “inactive”.
